Bioassay records from PubChem BioAssay.
DT40 TDP1 no CPT – qHTS for Inhibitors of human tyrosyl-DNA phosphodiesterase 1 (TDP1): qHTS in cells in absence of CPT | Potency, µM (series often up to 46.2 µM), for inactives: at the top dose activity change, negative = growth inhibition, actives largely listed as inhibitors | DT40 Tdp1-/- hTDP1 cells, no CPT, ATP luminescence, 48 h | hit rate 15% among 420,000 | AID 686978, 2013; further: potency means the concentration at half of the fitted maximal effect; nearly all actives have a fitted effect of over 55% in size
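No-CPT arm: Tdp1-/-;hTDP1 DT40 cells (400/well) plus compounds, incubated ≥48 hr at 37 °C. Readout CellTiter-Glo luminescence.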
IL-1B inflam inh – qHTS for Inhibitors of Inflammasome Signaling: IL-1-beta AlphaLISA Primary Screen; AID 743279, 2014; activity change, % at 57.5 µM; THP-1 LPS/ATP IL-1B secretion, AlphaLISA, 16 h; active compounds read low; hit rate 4.7% among 360,000; in the data active means activity change below about -50%; inconclusive means mostly about -30% to -49%
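Secreted IL-1B measured by AlphaLISA bead assay after 16 h compound exposure of THP-1 cells; compounds (final up to 57.5 uM) added 1 h before LPS (250 ng/mL) and ATP (1.25 mM) stimulation; lower signal means less secretion.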
RORg inh – qHTS for inhibitors of ROR gamma transcriptional activity. Drosophila S2 Gal4-RORgamma UAS-luciferase reporter, 20 h. Potency, µM (doses to about 53.6 µM), for the others: at the highest dose activity change, negative = inhibition, most hits filed as inhibitors. hit rate 5.4% among 310,000; further: potency means the concentration at half of the fitted maximal effect; nearly all actives have a fitted effect of over 60% in size
Target sequence (P51450 whole entry, looked up, the tested form may be a part): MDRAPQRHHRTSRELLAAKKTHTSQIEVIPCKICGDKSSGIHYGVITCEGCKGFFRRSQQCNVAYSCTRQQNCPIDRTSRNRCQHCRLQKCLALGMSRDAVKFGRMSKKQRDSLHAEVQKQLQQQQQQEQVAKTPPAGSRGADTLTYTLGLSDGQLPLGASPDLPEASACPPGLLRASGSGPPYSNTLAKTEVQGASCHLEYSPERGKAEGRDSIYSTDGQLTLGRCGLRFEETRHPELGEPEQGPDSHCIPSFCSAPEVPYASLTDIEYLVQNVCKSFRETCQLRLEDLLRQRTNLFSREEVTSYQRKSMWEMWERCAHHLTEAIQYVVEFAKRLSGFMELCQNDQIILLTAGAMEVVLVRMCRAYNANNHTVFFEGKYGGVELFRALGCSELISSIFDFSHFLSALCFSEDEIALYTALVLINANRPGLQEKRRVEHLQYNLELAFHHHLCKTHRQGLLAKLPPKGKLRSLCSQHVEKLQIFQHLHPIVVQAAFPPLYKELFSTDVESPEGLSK
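Luciferase reporter read in Schneider cells carrying Gal4-RORγ (mouse) and UAS-Photinus luciferase; cells given compound 1 h before 700 uM copper sulfate induction, then incubated 20 h at ambient temperature.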
ELG1 repair inh – qHTS screen for small molecules that inhibit ELG1-dependent DNA repair in human embryonic kidney (HEK293T) cells expressing luciferase-tagged ELG1; HEK293T ELG1-luciferase reporter, luminescence, 16 h; DNA damage induced by 5-fluorouridine; Potency, µM (top dose mostly 46.1 µM), for inactives: at the highest dose activity change, negative = inhibition, usual class: inhibitors; hit rate 2.3% among 330,000; further: potency means the concentration at half of the fitted maximal effect; nearly all actives have a fitted effect of over 55% in size
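5-Fluorouridine DNA damage + compound/DMSO, 2,000 cells/well, 16 h, 37 °C/5% CO2. ONE-Glo, 30 min RT, luminescence. Readout = decrease in reporter signal.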
Gal4-VP16 FLuc – VP16 counterscreen qHTS for inhibitors of ROR gamma transcriptional activity; Drosophila S2 Gal4-VP16 UAS-luciferase, luminescence, 20 h; Potency, µM (titrated, usually from 53.6 µM), without a hit: top-dose activity, negative = inhibition, most hits filed as inhibitors; hit rate 3.5% among 310,000; AID 2546, 2010;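 further: Gal4-VP16 expression switched on by copper sulfate through the metallothionein promoter; potency means the concentration at half of the fitted maximal effect; nearly all actives have a fitted effect of over 50% in size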
TDP1 cell CPT – qHTS for Inhibitors of human tyrosyl-DNA phosphodiesterase 1 (TDP1): qHTS in cells in presence of CPT | chicken DT40 Tdp1-/-;hTDP1 cells + 20 nM CPT, ATP luminescence, 48 h | hit rate 12% among 420,000 | Potency, µM (highest dose often 46.2 µM), for the others: at the highest dose activity change, negative = growth inhibition, usual class: inhibitors; further: potency means the concentration at half of the fitted maximal effect; nearly all actives have a fitted effect of over 55% in size
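Chicken DT40 Tdp1-/- cells complemented with human TDP1, 400 cells/well, exposed to compounds plus 20 nM camptothecin for at least 48 h at 37 C; viability read as ATP content by CellTiter-Glo luminescence.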
The depositor's hits bear a star; ! = a repeat was not active; [ ] = another dose, or the depositor's remark. Rows were chosen to be rich in hits. Some 21% of all compounds tested hit in one or more screens of this group. Unless noted, the call rests on the fitted dose curve; in most records, active means well fitted curve in the direction sought with a large enough effect; inconclusive means small, poorly fitted or top-dose-only effect, or another doubt; inactive means no such curve, though single readings can be large; an effect the other way counts as inactive or inconclusive. On the % scale 0 is the no-effect control and ±100 the full control effect.

Screening CN(C)CCCNc1nc2cc(-c3ccccc3)sc2c(=O)n1C returned DT40 TDP1 no CPT 20.6µM*, IL-1B inflam inh 0.0 and TDP1 cell CPT 20.6µM*.
O=[N+]([O-])c1c(Nc2ccccc2O)cc(Cl)c2nonc12 was read as DT40 TDP1 no CPT 3.66µM*, IL-1B inflam inh -101.6*, RORg inh 3.55µM*, ELG1 repair inh 25.9µM*, Gal4-VP16 FLuc 2.82µM* and TDP1 cell CPT 4.61µM*.
Cc1nc2c(-c3ccccc3)c(C)nn2c(C)c1CCC(=O)Nc1ccccc1F was read as DT40 TDP1 no CPT inconclusive and TDP1 cell CPT 18.4µM*.
Screening C=CCOc1c(Br)cc(CNc2ccc3[nH]c(=O)[nH]c3c2)cc1OCC returned DT40 TDP1 no CPT inconclusive, RORg inh -36.7%, ELG1 repair inh inconclusive, Gal4-VP16 FLuc -8.6% and TDP1 cell CPT inconclusive.
`COc1cccc(NC(=O)CSc2nnc(-c3ccco3)c(-c3ccco3)n2)c1` gave DT40 TDP1 no CPT -29.5%, IL-1B inflam inh -6.3, RORg inh -17.8%, ELG1 repair inh -5.0%, Gal4-VP16 FLuc 4.0% and TDP1 cell CPT inconclusive.
CCN(C(=O)COC(=O)c1cc2ccccc2cc1OC)c1c(N)n(Cc2ccccc2)c(=O)[nH]c1=O was read as DT40 TDP1 no CPT inconclusive, IL-1B inflam inh -4.8 and TDP1 cell CPT inconclusive.
Screening COCCCNC(=O)CCc1c(C)nc2cc(-c3ccc(Cl)cc3)nn2c1C returned DT40 TDP1 no CPT inconclusive and TDP1 cell CPT 18.4µM*.
`COc1cc(O)c2c(=O)cc(C)oc2c1CC=C(C)C` gave DT40 TDP1 no CPT -22.9%[9.04 µM], RORg inh -3.4%, Gal4-VP16 FLuc -3.4% and TDP1 cell CPT 2.9%[9.04 µM].
`COc1ccc(OC)c(NC(=O)CN(C)S(=O)(=O)c2ccc3nc(C)sc3c2)c1` gave DT40 TDP1 no CPT inconclusive, IL-1B inflam inh -17.2, RORg inh inconclusive, ELG1 repair inh inconclusive, Gal4-VP16 FLuc 2.1% and TDP1 cell CPT inconclusive.
`Nc1cc([N+](=O)[O-])ccc1O` gave DT40 TDP1 no CPT inconclusive, IL-1B inflam inh 5.2, RORg inh -0.6%, ELG1 repair inh 13.4%, Gal4-VP16 FLuc 12.6µM*! and TDP1 cell CPT inconclusive.
For O=c1[nH]c(-c2ccccc2)ncc1OCc1ccccc1 the results were DT40 TDP1 no CPT -21.6%, IL-1B inflam inh -6.8 and TDP1 cell CPT 13µM*.
O=C(CSc1ccccc1)N/N=C/c1ccccc1O was read as DT40 TDP1 no CPT 2.59µM*, IL-1B inflam inh 144.0, RORg inh 0.631µM*, ELG1 repair inh -7.6%, Gal4-VP16 FLuc 1.58µM* and TDP1 cell CPT 4.11µM*.
O=C(COc1ccccc1)Nc1ncn[nH]1 was read as DT40 TDP1 no CPT -3.2%, IL-1B inflam inh -5.1, RORg inh -1.2%, ELG1 repair inh inconclusive, Gal4-VP16 FLuc -12.2% and TDP1 cell CPT -0.8%.
Cc1ccccc1NC(=O)c1c(NC(=O)c2ccncc2)sc2c1CCC(C(C)(C)C)C2 (stereo not drawn) was read as DT40 TDP1 no CPT 6.51µM* and TDP1 cell CPT 18.4µM*.
CCCOc1cccc(C(=O)NCCNC(=O)c2cnccn2)c1 was read as DT40 TDP1 no CPT -13.2%, IL-1B inflam inh 24.9, RORg inh -2.5%, ELG1 repair inh 4.1%, Gal4-VP16 FLuc -4.1% and TDP1 cell CPT -15.4%.
`CCc1ccccc1NC(=O)CNC(=O)CNC(=O)c1cccs1` gave DT40 TDP1 no CPT -29.9%, IL-1B inflam inh -1.8, ELG1 repair inh 20.9% and TDP1 cell CPT 3.4%.
Cc1ccc2[nH]c3c(=O)n(CC(=O)N4CCN(c5ccccc5F)CC4)ncc3c2c1 was read as DT40 TDP1 no CPT 9.3% and TDP1 cell CPT -2.0%.
COC(=O)N1CCCCC1c1cc(C(=O)N2CCOCC2)no1 (stereo not drawn) was read as DT40 TDP1 no CPT -0.3%, IL-1B inflam inh -15.7 and TDP1 cell CPT -14.3%.
CCc1nc2ccc(C(=O)N3CCN(S(=O)(=O)CC)CC3)cn2c1N(CC)Cc1cccc(Br)c1 was read as DT40 TDP1 no CPT inconclusive, IL-1B inflam inh -22.2 and TDP1 cell CPT 23.1µM*.
CCOc1ccc(-n2c(C)cc(C(=O)CCl)c2C)cc1 was read as DT40 TDP1 no CPT 4.61µM*, IL-1B inflam inh -99.4*, RORg inh inconclusive, ELG1 repair inh inconclusive, Gal4-VP16 FLuc 0.8% and TDP1 cell CPT 2.91µM*.
`CCCCNC(=O)c1ccc(CS(=O)(=O)c2ccc(OC)cc2)o1` gave DT40 TDP1 no CPT -25.5%, IL-1B inflam inh -17.7, RORg inh -11.5%, ELG1 repair inh 0.7%, Gal4-VP16 FLuc -27.6% and TDP1 cell CPT inconclusive.
Screening COc1ccc(C(=O)Oc2cc(-c3ccc(OC)c(OC)c3)cc(=O)c3c(C)oc(C)c23)cc1 returned DT40 TDP1 no CPT 18.4µM* and TDP1 cell CPT inconclusive.
CCOC(=O)C1CCCN(CC(=O)Nc2c(C(=O)OC)[nH]c3ccc(Br)cc23)C1 (stereo not drawn) was read as DT40 TDP1 no CPT 20.6µM*, IL-1B inflam inh 23.9, RORg inh 7.0%, ELG1 repair inh 16.4µM*, Gal4-VP16 FLuc inconclusive and TDP1 cell CPT 16.4µM*.
`CCn1c(CNc2ccc(Cl)cc2)nnc1SCc1ccc(C)cc1` gave DT40 TDP1 no CPT -27.2%, IL-1B inflam inh inconclusive, RORg inh inconclusive, ELG1 repair inh inconclusive, Gal4-VP16 FLuc 13.9% and TDP1 cell CPT inconclusive.
Screening N#C/C(=C/c1ccc(OCc2ccccc2)cc1)C(=O)NC1CCCCC1 returned DT40 TDP1 no CPT -20.7%, IL-1B inflam inh -8.9, RORg inh -8.0%, ELG1 repair inh 31.6%, Gal4-VP16 FLuc -1.5% and TDP1 cell CPT 0.8%.
